Measurements taken from PubChem BioAssay (EPA / NIEHS).
Inconclusive results are not listed. Active and inactive are the calls of the source. Rule for the calls: active = hit-call score of the fitted dose curve at least 0.9, where 1 is the maximum; inconclusive = response in the unintended direction; inactive = score below 0.9.

biological target: Nuclear receptor subfamily 1 group I member 2 (Homo sapiens) (UniProt O75469); assay: ATG_PXR_TRANS: Attagene TRANS-FACTORIAL HepG2 Assay for human Pregnane X Receptor (PXR) (AID 2283008)
Sequence (O75469 whole entry, looked up): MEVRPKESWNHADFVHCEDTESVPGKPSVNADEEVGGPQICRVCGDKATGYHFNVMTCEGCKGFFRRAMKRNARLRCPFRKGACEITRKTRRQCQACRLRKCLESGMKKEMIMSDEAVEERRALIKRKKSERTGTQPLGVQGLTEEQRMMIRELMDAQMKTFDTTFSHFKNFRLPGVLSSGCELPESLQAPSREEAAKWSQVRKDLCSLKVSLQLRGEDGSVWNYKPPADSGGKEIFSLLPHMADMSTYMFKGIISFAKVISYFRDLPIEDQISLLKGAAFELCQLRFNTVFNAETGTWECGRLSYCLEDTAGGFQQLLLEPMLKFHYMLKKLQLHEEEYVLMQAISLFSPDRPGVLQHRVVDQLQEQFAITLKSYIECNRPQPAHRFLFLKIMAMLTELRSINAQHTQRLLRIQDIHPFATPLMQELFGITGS
Procedure: ATG_TRANS is a cell-based, multiplexed-readout assay that uses HepG2, a human liver cell line, with measurements taken at 24 hours after chemical dosing in a 24-well plate.ATG_PXR_TRANS is one of 30 assay component(s) measured or calculated from the ATG_TRANS assay. It is designed to make measurements of mRNA induction, a form of inducible reporter, as detected with fluorescence intensity signals by Reverse transcription polymerase chain reaction (RT-PCR) and Capillary electrophoresis technology.Data from the assay component ATG_PXR_TRANS was analyzed into 1 assay endpoint. This assay endpoint, ATG_PXR_TRANS, was analyzed in the positive analysis fitting direction relative to DMSO as the negative control and baseline of activity. Using a type of inducible reporter, measures of mRNA for gain-of-signal activity can be used to understand the reporter gene at the transcription factor-level as they relate to the gene NR1I2. Furthermore, this assay endpoint can be referred to as a primary readout, because this assay has produced multiple assay endpoints where this one serves a reporter gene function. To generalize the intended target to other relatable targets, this assay endpoint is annotated to the nuclear receptor intended target family, where the subfamily is non-steroidal.
Human liver HepG2 cells are transiently transfected with multiple reporter transcription units (MRTUs) in 6-well plates using FuGene 6 reagent (Roche; 3 ml FuGene/1 mg DNA). The MRTU constructs are regulated by a cis-regulating element (promoter). […] A major difference between the CIS and TRANS system is that in CIS activities of endogenous TFs are measured, whereas the TRANS assay evaluates changes in activities of exogenous, chimeric NR-Gal4 proteins. […] At the end of 24 hour incubation, total RNA was isolated using TriZol reagent (Invitrogen). The isolated RNA is then reverse-transcribed using oligo(dT) primer and Mo-MLV reverse transcriptase (Invitrogen) with DNAse I (Ambion) treatment for 30 min. The one-tenth of the produced cDNA was amplified by PCR using Taq DNA polymerase (Invitrogen) and two reporter sequence-specific primers. The PCR products were fluorescently labeled by primer extension with 6-arboxyfluorescein (6-FAM) 5'-labeled reporter sequence-specific primer (2 min at 95 C, 20 s at 68 C and 10 min at 72 C) and these products were digested with 5U of HpaI (New England Biolabs) for 2h at 37 C. The fragments were purified using Qiaquick PCR columns (Qiagen), analyzed on an ABI 3130xL genetic analyzer (Applied Biosystems) with peak positions identified by using a set of X-rhodamine (ROX)-labeled MapMarker1000 molecular weight standards (BioVentures). The raw capillary electrophoresis data was processed using Attagraph software (Attagene).

SMILES	outcome	AC50
COc1cc(OC)nc(NC(=O)NS(=O)(=O)c2ncccc2OCC(F)(F)F)n1	inactive	–
CCC(C)n1c(=O)[nH]c(C)c(Br)c1=O (stereo not given)	inactive	–
COP(=S)(OC)SCn1nnc2ccccc2c1=O	inactive	–
N#CN=C1SCCN1Cc1ccc(Cl)nc1	inactive	–
Nc1c(Cl)c(F)nc(OCC(=O)O)c1Cl	inactive	–
CCSC(=O)N1CCCCCC1	–	84.4 µM (active)
CCCCOCN(C(=O)CCl)c1c(CC)cccc1CC	inactive	–
CCOc1nc(C(Cl)(Cl)Cl)ns1	inactive	–
Cc1cc(C)nc(Nc2ccccc2)n1	inactive	–
CN=C=S	inactive	–
CC(C)(C)C(=O)C(Oc1ccc(Cl)cc1)n1cncn1 (stereo not given)	–	19.9 µM (active)
C=C(C)CN(CC)c1c([N+](=O)[O-])cc(C(F)(F)F)cc1[N+](=O)[O-]	–	13.6 µM (active)
C=CCOC(=O)C(C)(C)OC(=O)c1cc(-n2c(=O)cc(C(F)(F)F)n(C)c2=O)ccc1Cl	inactive	–
CC1(C)CON(Cc2ccccc2Cl)C1=O	inactive	–
COC(=O)c1c(C(F)F)nc(C(F)(F)F)c(C2=NCCS2)c1CC(C)C	–	0.431 µM (active)
Clc1nc(Cl)nc(Nc2ccccc2Cl)n1	inactive	–
CCOP(=S)(OCC)Oc1nc(Cl)n(C(C)C)n1	–	2.39 µM (active)
CCN(CC)C(=O)C(C)Oc1cccc2ccccc12 (stereo not given)	–	0.503 µM (active)
CCOc1nc(F)cc2nc(S(=O)(=O)Nc3c(Cl)cccc3Cl)nn12	inactive	–
COP(=O)(OC)O/C(C)=C/C(=O)N(C)C	inactive	–

SMILES	outcome	AC50
COC(=O)NC(=S)Nc1ccccc1NC(=S)NC(=O)OC	inactive	–
COc1cc(Cl)c(OC)cc1Cl	inactive	–
COCC(=O)N(c1c(C)cccc1C)C(C)C(=O)OC (stereo not given)	inactive	–
CC1(C)CCC(=Cc2ccc(Cl)cc2)C1(O)Cn1cncn1 (stereo not given)	–	9.33 µM (active)
CS(=O)(=O)c1ccc(C(=O)C2C(=O)CCCC2=O)c([N+](=O)[O-])c1	inactive	–
N#Cc1c[nH]cc1-c1cccc2c1OC(F)(F)O2	inactive	–
CC(C)N1C(=O)N(c2ccccc2)CSC1=NC(C)(C)C	inactive	–
Cc1ccc(N=CN(C)C=Nc2ccc(C)cc2C)c(C)c1	inactive	–
CCOP(=O)(OCC)Oc1nc(Cl)c(Cl)cc1Cl	inactive	–
CCOC(=O)C(C)OC(=O)c1cc(Oc2ccc(C(F)(F)F)cc2Cl)ccc1[N+](=O)[O-] (stereo not given)	inactive	–
COCC(C)N(C(=O)CCl)c1c(C)csc1C (stereo not given)	inactive	–
CC(C)=CC1C(C(=O)OCc2coc(Cc3ccccc3)c2)C1(C)C (stereo not given)	inactive	–
CN/C(=N\[N+](=O)[O-])NCc1cnc(Cl)s1	inactive	–
O=c1n(Cl)c(=O)n(Cl)c(=O)n1Cl	inactive	–
CO/N=C(/C1=NOCCO1)c1ccccc1Oc1ncnc(Oc2ccccc2Cl)c1F	inactive	–
CS(=O)(=O)c1cc(C(F)(F)F)ccc1C(=O)c1cnoc1C1CC1	inactive	–
CNC(=O)Oc1cccc2ccccc12	inactive	–
COC(=O)N(C(=O)N1CO[C@@]2(C(=O)OC)Cc3cc(Cl)ccc3C2=N1)c1ccc(OC(F)(F)F)cc1	–	5.9 µM (active)
Cc1c(COC(=O)[C@@H]2[C@H](/C=C(\Cl)C(F)(F)F)C2(C)C)cccc1-c1ccccc1	inactive	–
CC1(C)C(C(=O)OC(C#N)c2cccc(Oc3ccccc3)c2)C1(C)C (stereo not given)	–	9.21 µM (active)
